Source: PubChem BioAssay (National Center for Advancing Translational Sciences (NCATS))
Sfp PPTase inh – inhibitors of Bacillus subtilis Sfp phosphopantetheinyl transferase | Potency, µM, without a hit: largest response in the series, negative = inhibition, most hits filed as inhibitors | AID 1490 | Q9F4F7 | 310,000 compounds, 3.5% hits | Biochemical Sfp PPTase activity, qHTS;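 also: the enzyme is Sfp with the accession as filed and its product quenches rhodamine fluorescence; 0% = enzyme reaction without inhibitor and -100% = no enzyme wells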
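With Hepes-Na pH 7.6 buffer containing 10 mM MgCl2, Sfp (15 nM) modified BHQ-2-YbbR (12.5 uM) using rhodamine-CoA (5 uM). Two reads 30 minutes apart at 525/598 nm yielded each well's rate.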
G9a block – G9a (human) methyltransferase inhibition. Potency, µM (doses to about 102 µM), for inactives: at the highest dose activity, negative = inhibition, actives largely listed as inhibitors. 350,000 compounds, 8.8% hits. G9a H3K9 monomethylation, AlphaScreen, 2 h. Q96KQ7. AID 504332; also: % is scaled to controls: 0 for no effect and ±100 for the full control effect; nearly all actives have a fitted effect of over 75% in size
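Using a bead-based AlphaScreen, monomethylated H3K9 product from 2 h room-temperature reactions (G9a 20 nM, peptide 500 nM, SAM 20 uM) was detected with 0.5 ug/mL rabbit anti-H3K9me1 antibody.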
BAZ2B block – blocks human BAZ2B; AID 504333; AlphaScreen BAZ2B-H3K14Ac peptide displacement; Potency, µM (titrated, usually from 114 µM), for inactives: at the highest dose activity change, negative = inhibition, actives largely listed as inhibitors; 360,000 compounds, 4.4% hits; also: % is scaled to controls: 0 for no effect and ±100 for the full control effect; nearly all actives have a fitted effect of over 60% in size
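Complex of BAZ2B and biotin-H3K14Ac (50 nM apiece) forms over 30 min at RT, then faces library compounds up to 110 uM for another 30 min; AlphaScreen beads added, 20 min dark incubation, luminescence read.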
L3MBTL1 block – inhibitors of human L3MBTL1; Q9Y468; Potency, µM (highest dose often 57.1 µM), for the others: at the highest dose activity, negative = inhibition, actives largely listed as inhibitors; AlphaScreen L3MBTL1–H3K9me1 peptide binding; 230,000 compounds, 0.66% hits; also: % is scaled to controls: 0 for no effect and ±100 for the full control effect; nearly all actives have a fitted effect of over 60% in size
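First, the protein-peptide complex forms for 30 min at room temperature (L3MBTL1 50 nM, biotinylated H3K9me1 peptide 75 nM). Next, compounds are pin-transferred and incubated 30 min. Finally, AlphaScreen beads are added and read after 30 min.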
HP1b binding inh – blocks HP1-beta chromodomain binding to methylated histone tails. P83916. AlphaScreen HP1-beta / biotin-H3K9me3 peptide binding. Potency, µM (doses to about 114 µM), inactives show top-dose activity change, negative = inhibition, most hits filed as inhibitors. 390,000 compounds, 0.56% hits. AID 540317; also: nearly all actives have a fitted effect of over 70% in size
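Compound inhibition of the preformed complex between 50 nM HP1-beta and 50 nM biotinylated H3K9me3 peptide was read by AlphaScreen. Buffer was PBS pH 7.4 with 0.01% Tween-20. Incubations ran 30 min at room temperature, with 10 ug/mL donor/acceptor beads.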
JMJD2A Tudor – blocks the human JMJD2A Tudor domain; AlphaScreen JMJD2A-Tudor / H3K4me3 peptide binding; O75164; Potency, µM (titrated, usually from 114 µM), inactives show at the top dose activity change, negative = inhibition, usual class: inhibitors; AID 504339; 390,000 compounds, 4.4% hits; also: % is scaled to controls: 0 for no effect and ±100 for the full control effect; nearly all actives have a fitted effect of over 50% in size
* hit, by the source's call; u = inconclusive; x = no result shown; ! = not confirmed by another sample; [ ] = dose if it differs, or a comment. An excerpt weighted towards active compounds, which were near 12% of everything screened. Calls follow the shape of the dose curve; as a rule, active = well fitted curve in the direction sought with a large enough effect; inconclusive = small, poorly fitted or top-dose-only effect, or another doubt; inactive = no such curve, though single readings can be large; an effect the other way counts as inactive or inconclusive. Potency is read from the fitted curve at half-maximal effect.

SMILES | Sfp PPTase inh | G9a block | BAZ2B block | L3MBTL1 block | HP1b binding inh | JMJD2A Tudor
CC1=C(C)/C(=N/OC(=O)c2cccc([N+](=O)[O-])c2)C=CC1=O | 18% | 10µM* | -23% | 0% | 10% | -29%
CC(C)CCOc1ccc(C(=O)O)cc1 | 5% | 11%[2.33 µM] | -6% | x | 48% | -11%
O=C(C1CCC(Cn2c(=O)c3sccc3n(Cc3cccc(F)c3)c2=O)CC1)N1CCCCC1 (centres undefined) | x | 10%[59 µM] | -19% | x | 22% | -32%
COc1ccc(C(=O)c2ccccc2)c(O)c1 | -22% | 5%[12.7 µM] | 123% | 16% | 68% | 11%
CCOc1ccc(C(=O)N2CCN(c3cnn(-c4ccccc4)c(=O)c3Cl)CC2)cc1 | 13% | 16% | 0% | 7% | 18% | 8%
CN(C)S(=O)(=O)c1ccc(NC(=O)/C=C/c2ccccc2Cl)cc1 | -1% | -12%[59 µM] | 6% | -15% | 11% | -26%
O=C(C1CCN(Cc2ccc(F)cc2)CC1)N(CCc1ccccc1)Cc1ccccc1 | -21% | 13µM* | u | 1% | u | 6.3µM*
c1ccc(NCc2cccnc2)cc1 | 17% | 45µM* | -7% | x | 18% | -20%
CCN1CCN(c2cc3c(cc2F)c(=O)c(S(=O)(=O)c2ccc(OC)cc2)cn3CC)CC1 | x | -31%[59 µM] | -2% | x | 16% | -24%
Cc1ccccc1Nc1c(-c2ccco2)nc2c(C)cccn12 | x | 14µM* | 25µM* | x | u | u
O=C(NCCS(=O)(=O)NCc1cccnc1)c1ccccc1 | x | -30% | 9% | -1% | 15% | -18%
COc1cccc(CNC(=O)c2cc(=O)[nH]c3ccc(S(=O)(=O)N4CCCC4)cc23)c1 | x | -1%[59 µM] | 5% | x | 48% | 6%
O=C(Cn1ncc(Cl)c(Cl)c1=O)N1CCN(Cc2ccccc2)CC1 | -15% | 56µM* | -14% | -27% | 35% | -4%
CCn1c(=O)c(C(=O)NNC(=O)c2ccccc2)c(O)c2ccccc21 | 26% | 20% | 7% | x | 60% | 3%
Cc1ccc(-n2c(N)c(C(=O)NCc3ccco3)sc2=S)cc1 | u | u | u | -6% | u | u
O=C1/C(=C\c2ccc(Br)cc2)SC(=S)N1NS(=O)(=O)c1ccccc1 | -17% | 8% | -9% | x | -9% | u
CCNC(=S)Nc1c(C)n(C)n(-c2ccccc2)c1=O | -1% | -17% | -1% | -1% | 27% | -7%
CC(C)(C)NS(=O)(=O)c1ccc2[nH]c3c(c2c1)CCCCC3 | 7% | 71µM* | 45µM* | x | u | u
O=C(c1ccncc1)N(c1ccc2oc3c(c2c1)CCCC3)S(=O)(=O)c1cccc([N+](=O)[O-])c1 | -8% | 3.5µM* | u | -7% | -23% | u
CCC(=O)N1CCc2cc(S(=O)(=O)CCC(=O)N3CCN(c4cccc(C)c4C)CC3)ccc21 | x | 8%[59 µM] | x | x | 15% | -14%
O=C(NC(O)C(=O)c1ccccc1)c1ccc(F)cc1 (centres undefined) | 19% | 9%[59 µM] | 5% | x | 5% | -10%
Cc1ccc(NC(=O)CN(C)C(=O)COc2cccc3cccnc23)cc1 | 1% | u | 50µM* | u | 3% | u
O=C(c1ccnc(Cl)c1)N1CCCC(Nc2ccc(F)cc2)C1 (centres undefined) | -2% | -14% | 0% | x | 20% | -22%
CCCC(=O)Nc1c2c(nn1-c1ccc(C)cc1C)CSC2 | u | 22µM* | -5% | -4% | 28% | -19%
Cc1nc2nc(C)c(CCC(=O)NCCCN3CCN(c4cccc(Cl)c4)CC3)c(C)n2n1 | 3% | 50µM*! | u | -4% | 14% | u
NC(=S)Nc1cnc2ccccc2c1 | 3% | 50µM* | 9% | 1% | 21% | -9%
O=C(COC(=O)CCC(=O)c1ccc(F)cc1)Nc1ccc(N2CCOCC2)cc1 | 8% | 50µM* | -7% | -6% | 30% | -12%
Cc1[nH]c(=O)[nH]c(=O)c1S(=O)(=O)Nc1ccc(F)c([N+](=O)[O-])c1 | 10% | 2% | 5% | x | 45% | -11%
COc1cccc(CN2CCNC(=O)C2CC(=O)NCC(C)(C)N2CCOCC2)c1OC (centres undefined) | 6% | x | -1% | x | 25% | -6%
